This is an account of results in PubChem BioAssay (NCI).

About 83,000 compounds went through this panel and 20% of them were active in at least one assay; those are over-represented in the sample as a whole.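 Single-concentration screen, 48 h exposure, 96-well plates. Endpoint: percent growth. Below 10 = active.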 Unmarked numbers belong to inactive results. Activity calls are given as the source filed them.

What all share (experiment): NCI-60 one-dose screen, 48 h (100 = growth as untreated, 0 = no growth, -100 = all killed)
Assay [1] has as its system SK-MEL-2 melanoma. To be noted: 10 µM unless noted.
The test system of assay [2] is EKVX NSCLC. To be noted: 10 µM unless noted.
For assay [3], the system named is SN12C renal. The conditions noted are these: 10 µM unless noted.
For assay [4], the system named is UO-31 renal. The conditions noted are these: 10 µM unless noted.
Assay [5] has as its system TK-10 renal. To be noted: 10 µM unless noted.
Assay [6] concerns ACHN renal. The conditions noted are these: 10 µM unless noted.
Assay [7] relates to CAKI-1 renal. To be noted: 10 µM unless noted.
Assay [8] relates to A498 renal. The conditions noted are these: 10 µM unless noted.
The test system of assay [9] is CCRF-CEM leukemia. The conditions noted are these: 10 µM unless noted.
Assay [10] relates to MOLT-4 leukemia. The conditions noted are these: 10 µM unless noted.
Assay [11] relates to SR leukemia. The conditions noted are these: 10 µM unless noted.
Assay [12] concerns RPMI-8226 leukemia. The conditions noted are these: 10 µM unless noted.
Assay [13] relates to OVCAR-8 ovarian. The conditions noted are these: 10 µM unless noted.
The subject of assay [14] is OVCAR-5 ovarian. To be noted: 10 µM unless noted.
Assay [15] deals with OVCAR-4 ovarian. To be noted: 10 µM.
Assay [16] has as its system SK-OV-3 ovarian. To be noted: 10 µM unless noted.
In assay [17] the test system is IGROV1 ovarian. To be noted: 10 µM unless noted.
The test system of assay [18] is OVCAR-3 ovarian. To be noted: 10 µM unless noted.
In assay [19] the test system is HS 578T breast. To be noted: 10 µM unless noted.
The test system of assay [20] is NCI/ADR-RES ovarian. The conditions noted are these: 10 µM unless noted.

For `O=C(NCCCNC(=O)OCc1ccc2c(Br)cc(Br)c(O)c2n1)OCc1ccc2c(Br)cc(Br)c(O)c2n1`, the growth in assay [1] is -6.76% (active); in assay [2] it was -5.94% (active); in assay [3], -77.4% (active); in [4] it was -100% (active); in assay [5], -89% (active); in assay [6] it was -100% (active). In addition, the growth was -92% (active) in assay [7]; -2.82% (active) in assay [8]; 4.23% (active) in assay [9]; 0.977% (active) in assay [10]; 5.95% (active) in assay [11]; -27.3% (active) in assay [12]. The growth in assay [13] is -14.6% (active); in assay [14], -63% (active); in [15] it was -77.6% (active); in [16], 20.2%; in assay [17], -87.7% (active); in assay [18], -69.3% (active). For the same compound, the growth is -19.1% (active) in [19] and -29% (active) in assay [20].
As to `CC1Cc2c(Cl)ncnc2N(C)c2ccc(Cl)cc21` (stereo not drawn), the growth is -27.7% (active) in assay [1]; 14.2% in assay [2]; 2.41% (active) in [3]; 19.6% in assay [4]; 11.2% in assay [5]; 11.8% in assay [6]. Moreover, the growth is 8.59% (active) in assay [7]; -34.9% (active) in [8]; 19.4% in assay [9]; 8.07% (active) in [10]; 6.35% (active) in [11]; -3.81% (active) in [12]. Moreover, the growth in [13] is 8.59% (active); in assay [14], 39.8%; in assay [15] it was 7.91% (active); in [16], 12%; in assay [17] it was 30.5%; in [18], 9.74% (active). Also, the growth in assay [19] is 23.4%; in assay [20], 13.1%.
Regarding `C#CCC(C(=O)OCC)C(=O)OCC`, the growth was 107% in [1]; 95.1% in assay [2]; 109% in assay [3]; 85% in [4]; 98.7% in [5]; 102% in assay [6]. Also, the growth in [7] was 93.6%; in [8], 94.6%; in [9], 104%; in assay [10], 100%; in assay [11] it was 99.9%; in [12], 102%. For the same compound, the growth in assay [13] is 105%; in [14] it was 94.9%; in assay [15], 128%; in assay [16] it was 99.5%; in [17] it was 117%; in assay [18] it was 103%. Besides, the growth in assay [19] is 104%; in assay [20], 105%.
With `Cc1ccc(-c2cc(O)c(-c3ccc(C)cc3C)cc2O)c(C)c1`, the growth in assay [1] was 91.8%; in [2] it was 56.6%; in [3] it was 68.9%; in assay [4], 64.5%; in [5] it was 79.1%; in assay [6] it was 73.2%. Also, the growth in [7] was 39.7%; in assay [8] it was 94.3%; in assay [9], 39.5%; in [10], 31.7%; in [11] it was 7.1% (active); in assay [12] it was 37.2%. For the same compound, the growth in [13] is 47.7%; in assay [14] it was 96.9%; in assay [15] it was 41.2%; in assay [16] it was 82.7%; in [17], 86.9%; in [18], 67.8%. For the same compound, the growth in [19] was 87.9%; in assay [20], 52.2%.
With `CC(C)CCSC1=CC(=O)c2ccccc2C1=O`, the growth is 83.1% in [1]; 81% in assay [2]; 90.2% in assay [3]; -63.5% (active) in assay [4]; 103% in assay [5]; 11.2% in [6]. For the same compound, the growth in assay [7] was 21.1%; in assay [8], 98.4%; in assay [9] it was 0.242% (active); in assay [10], 16%; in assay [11], 6.01% (active); in assay [12] it was -62.3% (active). For the same compound, the growth is 56.4% in [13]; 112% in [14]; -50.6% (active) in [15]; 104% in [16]; -35.3% (active) in [17]; -57.5% (active) in [18]. Further, the values for the growth in [19] and in [20] were 74% and 76.3%, respectively.
As for `Cn1cc(-c2noc(-c3cn(C)c4ncc(Br)cc34)n2)c2cc(Cl)ccc21`, the growth is 82.4% in assay [1]; 62.7% in [2]; 50.5% in [3]; 71.8% in assay [4]; 64.7% in assay [5]; 31.8% in assay [6]. Further, the growth in assay [7] was 50.8%; in [8], 84.8%; in [9] it was 68.6%; in assay [10] it was 67.7%; in [11] it was 44.3%; in assay [12], 87.6%. Further, the growth is 99.7% in assay [13]; 70.5% in assay [14]; -25.7% (active) in assay [15]; 62.8% in assay [16]; 54.2% in assay [17]; 44.2% in assay [18]. Besides, the results for the growth in assay [19] and in [20] were 65.8% and 58.5%, respectively.
For the compound `O=C1/C(=C/c2ccc(OCc3ccccc3)cc2)Oc2cc(OCCN3CCCCC3)ccc21`, the growth in [1] was 112%; in assay [2] it was 80.5%; in [3], 82.4%; in assay [4] it was 70.6%; in [5] it was 104%; in assay [6], 89.6%. The growth was 70.5% in assay [7]; 60.9% in assay [8]; 73% in assay [9]; 76.1% in assay [10]; 13.3% in assay [11]; 54% in assay [12]. Besides, the growth in assay [13] is 89.8%; in assay [14], 88.8%; in assay [15], 61.2%; in assay [16], 104%; in assay [17] it was 87%; in assay [18], 88.1%. The growth in assay [20] is 79.2%.
Take `COc1cc(C)cc2oc3oc(=O)c(-c4nc5ccccc5s4)cc3c(=O)c12`: the growth was 113% in [1]; 105% in [2]; 98.4% in [3]; 74.6% in assay [4]; 101% in assay [5]; 100% in assay [6]. The growth in assay [7] was 91.8%; in [8] it was 85.1%; in assay [9], 107%; in assay [10], 106%; in assay [11] it was 105%; in [12], 94.1%. For the same compound, the growth in assay [13] is 86.4%; in [14] it was 89.7%; in [15], 96.7%; in assay [16] it was 111%; in assay [17], 83.2%; in assay [18], 85.3%. For the same compound, the growth in assay [20] was 94.4%.
